# Test results reported in PubChem BioAssay (Tox21).
# “And” between values parts separate entries of the source, which are not always exact repeats. Identical values can stand only once. Results filed as inconclusive are left out. A call without a number means that no potency is given here. Unmarked numbers belong to inactive results. The source made the active and inactive calls. The call rests on the fitted dose curve; in most records, active means well fitted cell-killing curve with a large enough effect in the repeat runs; inconclusive means weak or mixed curves, or effect the other way; inactive means flat fitted curve, though single readings scatter. Starred links: 1 amine or outer side, 2 acyl side, 3 side chain; linkers in the order of their positions; H or OH if unused. Positions of bridges follow the written chain, without caps; N, C: chain ends. Non-standard residues stand in square brackets, D forms with d. Residues, ends and D or L forms follow the SMILES beside them. Chains are numbered I, II in the order given. Actinocin(9to1) = Cc1c2oc3c(C)ccc(C(=O)[*:1])c3nc-2c(C(=O)[*:2])c(N)c1=O; NMeV = CN[C@H](C(=O)O)C(C)C; Sar = CNCC(=O)O
# Assay: qHTS RealTime-Glo MT Cell Viability Assay in HepG2 cells - 0 hour (AID 1224889); further: nearly all actives have a fitted effect of over 50% in size
# Settings: RealTime-Glo luminescence; series mostly up to 76.8 µM; activity change, negative = cytotoxicity: at the top concentration
# From the text: U.S. Tox21 Program National Center for Advancing Translational Sciences [NCATS] NIH Chemical Genomics Center [NCGC] U.S. Environmental Protection Agency [EPA] National Institutes of Environmental Health Sciences [NIEHS] National Toxicology Program [NTP] U.S. Food and Drug Administration [FDA] Tox21 Assay Overview: Measure of cell viability is critical in the cell-base assay. Analysis of cell viability is necessary for the characterization of cell responses to cytotoxic drugs and environmental stress. A RealTime-Glo MT Cell Viability Assay to monitor cell viability in real time of continues cell culture during 40 hours of compound treatment was used to screen Tox21 10K library compounds in HepG2 cells. The RealTime-Glo MT Cell Viability Assay is a nonlytic, homogeneous, bioluminescent method to measure cell viability in real time using a simple, plate-based method. The assay involves adding NanoLuc luciferase and a cell-permeant prosubstrate to cells in culture. Viable cells reduce the proprietary prosubstrate to generate a substrate for NanoLuc luciferase. This substrate diffuses from cells into the surrounding culture medium, where it is rapidly used by the NanoLuc Enzyme to produce a luminescent signal. The signal correlates with the number of viable cells, making the assay well suited for cytotoxicity studies.
# Tox21 Assay Protocol Summary: The mixture of HepG2 cell suspension and reagents were dispensed at 600cells/6 ul/well in 1536-well tissue culture treated black solid bottom plates using a Multidrop dispenser. After the assay plates were incubated at a 37 C/5% CO2 incubator for 5 hours, 23 nL of compounds dissolved in DMSO, positive and negative controls was transferred to the assay plate by a pintool work station. The plates were incubated at 37 C for 40 hours. The luminescence intensity were measured at 0h, 8h, 16h, 24h, 32h and 40h time points using ViewLux plate reader during compound treatment.
# Potency means the concentration at half of the fitted maximal effect.
SMILES,"activity change, negative = cytotoxicity",Potency
CCCC(=O)c1ccccc1,1.22%,
CCc1ccc(C(c2ccc(CC)cc2)C(Cl)Cl)cc1,,inactive
Nc1ccc(O)cc1,-0.373% [at 35.3 µM],
O=C(Oc1ccccc1)c1ccccc1O,,inactive
C/C=C/c1ccc(OCC)c(O)c1,,inactive
COc1ccc(COC(C)=O)cc1,,inactive
CC(C)(C)c1ccc(O)c(C(C)(C)C)c1,,inactive
NCCO,,inactive
C[N+]1([O-])CCOCC1,0.96%,
CCCNC(C)C(=O)Nc1ccccc1C (stereo not given),8.86% [at 35.3 µM],
CCC(=O)/C=C/C1C(C)=CCCC1(C)C (stereo not given),,inactive
BrC1CCC(Br)C(Br)CCC(Br)C(Br)CCC1Br (stereo not given),,inactive
CC(C)(C)NC(=O)[C@@H]1CN(Cc2cccnc2)CCN1C[C@@H](O)C[C@@H](Cc1ccccc1)C(=O)N[C@H]1c2ccccc2C[C@H]1O,,inactive
NCCCCCC(=O)O,-3.23% [at 35.3 µM],
CN(C)c1ccc(C(=C2C=CC(=[N+](C)C)C=C2)c2ccccc2)cc1,,inactive
CO[Si](OC)(OC)c1ccccc1,-6.95%,
"Cc1c2oc3c(C)ccc(C(=O)N[C@@H]4C(=O)N[C@H](C(C)C)C(=O)N5CCC[C@H]5C(=O)N(C)CC(=O)N(C)[C@@H](C(C)C)C(=O)O[C@@H]4C)c3nc-2c(C(=O)N[C@@H]2C(=O)N[C@H](C(C)C)C(=O)N3CCC[C@H]3C(=O)N(C)CC(=O)N(C)[C@@H](C(C)C)C(=O)O[C@@H]2C)c(N)c1=O (I: T[dV]P[Sar][NMeV] / II: T[dV]P[Sar][NMeV]; ester I:1-I:C, II:1-II:C; linker I:N-II:N via Actinocin(9to1))",-15.8% [at 35.3 µM],
O=C1Nc2ccccc2C1(c1ccc(O)cc1)c1ccc(O)cc1,-15.2% [at 35.3 µM],
Cc1cc(OCCOCC[N+](C)(C)Cc2ccccc2)ccc1C(C)(C)CC(C)(C)C,-11.7% [at 35.3 µM],
CC(C(O)c1ccc(O)cc1)N1CCC(Cc2ccccc2)CC1 (stereo not given),7.32% [at 35.3 µM],

SMILES,"activity change, negative = cytotoxicity",Potency
CC(C)C(=O)c1c(C(C)C)nn2ccccc12,3.28% [at 35.3 µM],
CC(=O)Nc1ccc(C(=O)CCl)cc1,,inactive
Cc1cc(Cc2cc(C)cc(C(C)(C)C)c2O)c(O)c(C(C)(C)C)c1,,inactive
COc1nc(C)nc(Cl)c1NC1=NCCN1,1.22% [at 35.3 µM],
CC(=O)O[C@]1(C(C)=O)CC[C@H]2[C@@H]3C[C@H](C)C4=CC(=O)CC[C@]4(C)[C@H]3CC[C@@]21C,,174 nM (active) and 301 nM (active)
CCC(C)(Oc1ccc(C2(c3ccc(OC(C)(CC)C(=O)O)cc3)CCCCC2)cc1)C(=O)O (stereo not given),-1.38% [at 35.3 µM],
COc1ccc(CCN2CCC(Nc3nc4ccccc4n3Cc3ccc(F)cc3)CC2)cc1,,inactive
CC(C)(C)c1cc(C(C)(C)C)c(O)c(C(C)(C)C)c1,,inactive
CCCCN(CCO)CCCC,10%,
CC(=O)CC(=O)Nc1ccc2[nH]c(=O)[nH]c2c1,8.34%,
CC[C@H]1CN2CCc3cc(OC)c(OC)cc3[C@@H]2C[C@@H]1C[C@H]1NCCc2cc(OC)c(OC)cc21,,inactive
CC(=O)OCC1=C(C(=O)O)N2C(=O)[C@@H](NC(=O)Cc3cccs3)[C@H]2SC1,1.9% [at 35.3 µM],
CC(C)CCOC(=O)c1ccc(N(C)C)cc1,-3.5% [at 35.3 µM],
[Cl][In]([Cl])[Cl],,inactive
C=CC(=O)OCCCCCCOC(=O)C=C,,inactive
CC(=O)C1=C(C)[C@@H]2C[C@@]3(C1)[C@H](C)CC[C@H]3C2(C)C,,inactive
COC(=O)/C=C/c1ccccc1,,inactive
CC(C)CCOCc1ccccc1,-5.31%,
CCCN[C@H]1CCc2nc(N)sc2C1,,inactive
O=C(OCc1ccccc1)c1ccc(O)cc1,,inactive
